Screen size: about 310,000 compounds; about 18,000 (5.8%) were called active. Roughly 22% stayed inconclusive and do not appear here. Many of the other results were omitted from the sample, so actives are more common in it than they were. A number with no mark means an inactive call. Calls come from the whole dose curve; as a rule, active = well fitted inhibition curve with a large enough effect; inconclusive = small, poorly fitted or top-dose-only effect, or another doubt; inactive = no such curve, though single readings can be large or run the other way.
% is set by controls: 0 for no effect and ±100 for the full control effect; potency is the fitted concentration of half-maximal effect.

A short description of the assay: Primary qHTS for delayed death inhibitors of the malarial parasite plastid, 48 hour incubation. Conditions: P. falciparum luciferase growth in erythrocytes; series mostly up to 28.7 µM; activity change, negative = inhibition: at the top concentration. A digest of the protocol: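 Read-out is firefly luciferase luminescence from an integrated reporter in P. falciparum, so falling signal marks reduced parasite growth. Infected erythrocytes were at 2% hematocrit and 0.1% parasitemia (final) in Albumax-supplemented RPMI 1640.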
As to `O=C(COC(=O)c1cc(S(=O)(=O)N2CCOCC2)ccc1Cl)NCCc1ccccc1`, the “activity change, negative = inhibition” value is 15.4%.
For `Cc1cc(Cl)ccc1OCCCC(=O)Nc1cccc(-n2cnnn2)c1`, the “activity change, negative = inhibition” value was -3.27%.
The same measure, in the same setting: next, `COc1ccc(OC)c(-c2csc(-c3cccs3)n2)c1`: 21.4%.
Take `CC1CCCN(C(=O)CN2C(=O)c3ccccc3S2(=O)=O)C1` (stereo unspecified): the “activity change, negative = inhibition” value is 270%.
The same measure, in the same setting: next, `Oc1c(C=Nc2cccc3nsnc23)ccc2ccccc12`: 5.5%; `CNc1nc(-c2ccccc2)cc(-c2ccccc2)n1`: -5.46%.
Regarding `COC(=O)c1ccc(N2CCOCC2)c(NC(=O)c2ccc(Br)o2)c1`, the “activity change, negative = inhibition” value is 2.02%.
The same measure, in the same setting: next, `COc1ccc(NC(=O)NCc2ccc3c(c2)OCO3)c(OC)c1`: 1.8%.
The same measure, in the same setting: next, `CCn1c(COc2ccccc2)nnc1SCC(=O)NCc1ccco1`: 3.66%; `O=C(NCCCN1CCOCC1)c1ccc([N+](=O)[O-])cc1[N+](=O)[O-]`: 8.63%; `CCCCn1c(N)c(N(CC(C)C)C(=O)c2cnc(C)cn2)c(=O)[nH]c1=O`: 6.65%.
On to `COc1ccc(-n2cc(CN(C)Cc3n[nH]c(=O)[nH]3)c(-c3cccc(F)c3)n2)cc1`, for which the “activity change, negative = inhibition” value was -3.86%.
As for `O=C1c2ccccc2NC(c2ccc(-c3cccc(Cl)c3)o2)N1O` (stereo unspecified), the “activity change, negative = inhibition” value was 89.3%.
As for `O=C(C[n+]1cc(-c2ccc(Cl)c(Cl)c2)n2c1CCC2)c1cccs1`, the Potency was 2.08 µM (active).
With `CCN1CCN(C(c2cccnc2)c2cc(Cl)c3cccnc3c2O)CC1` (stereo unspecified), the Potency was 4.15 µM (active).
For `COc1cccc(C(=O)Nc2cccnc2)c1OC`, the “activity change, negative = inhibition” value was 18.7%.
The same measure, in the same setting: next, `O=C(NC1CCCCC1)C1CCC(CNS(=O)(=O)c2ccccc2)CC1` (stereo unspecified): 7.51%.
Consider `CC(NC(=O)c1ccccc1F)c1cccc2ccccc12` (stereo unspecified), for which the “activity change, negative = inhibition” value is -5.39%.
For `COc1cc(C2/C(=C(\O)c3ccc4c(c3)CC(C)O4)C(=O)C(=O)N2c2nnc(C)s2)cc(OC)c1OC` (stereo unspecified), the “activity change, negative = inhibition” value was 2.05%.
With `COc1ccc(C2CC(=O)NC(=O)C2)cc1`, the “activity change, negative = inhibition” value was 6.49%.
`COc1ccc(C(CNC(=O)c2cc3c(s2)CCCC3)N2CCOCC2)cc1` (stereo unspecified): the “activity change, negative = inhibition” value was -14.1%.
Same read-out and setting: next, `Cc1cc(F)ccc1S(=O)(=O)Nc1ccc(C(=O)N(C)Cc2ccco2)cc1`: -12.8%.
As to `COc1ccc(C(=O)O/N=C(\N)Cc2ccc(Cl)cc2Cl)cc1OC`, the Potency was 13.1 µM (active).
As to `COc1ccc(-c2ocnc2C(=O)Nc2ccc3c(c2)CCC3)cc1`, the “activity change, negative = inhibition” value was 16.9%.
`Cc1sc2ncn(CC(=O)NCCCC(=O)N(C)Cc3ccccc3)c(=O)c2c1C`: the “activity change, negative = inhibition” value is 15.5%.
For the compound `Cc1ccccc1NC(=O)CCNS(=O)(=O)c1ccc2[nH]c(=O)oc2c1`, the “activity change, negative = inhibition” value was 3.65%.
The same measure, in the same setting: next, `CC1CC(C)(C)NC(=S)N1CCC(=O)N1CCN(Cc2ccccc2)CC1` (stereo unspecified): 9.12%.
On to `COc1ccc(CCNC(=O)CN(c2ccccc2)S(C)(=O)=O)cc1OC`, for which the “activity change, negative = inhibition” value was -2.55%.
Regarding `Cc1nn2c(c1-c1ccccc1)N=C(c1ccco1)CC2c1ccccc1` (stereo unspecified), the Potency is 14.7 µM (active).
`O=C(C1CCCN(S(=O)(=O)c2ccccc2)C1)N1CCN(c2ccc(F)cc2)CC1` (stereo unspecified): the Potency was 13.1 µM (active).
Regarding `COc1ccccc1C(=O)N1CC2(C)CC1CC(C)(C)C2` (stereo unspecified), the “activity change, negative = inhibition” value is -29.8%.
As for `Cc1cc(-c2csc(N)n2)c(C)n1-c1ccccc1`, the Potency is 14.7 µM (active).
As to `CN(CC(=O)NCCN1CCOCC1)S(=O)(=O)c1ccc(F)cc1`, the “activity change, negative = inhibition” value is -3.21%.
On to `Cc1ccc(NC(=O)Cn2c(C)csc2=O)cc1`, for which the “activity change, negative = inhibition” value was 12.8%.
With `COc1cccc(NC(=O)[C@H](Cc2c[nH]c3ccccc23)NC(=O)[C@@H]2Cc3ccccc3CN2)c1`, the Potency was 9.28 µM (active).
For the compound `Cc1ccc(NC(=O)CCCNC(=O)c2ccc(Cl)cc2)cc1S(=O)(=O)N1CCCCC1`, the “activity change, negative = inhibition” value is 6.37%.
In the case of `O=C(Nc1ccccc1)c1ccco1`, the “activity change, negative = inhibition” value was 60.9%.
Turning to `Cc1ccc(S(=O)(=O)N(CC(=O)NCCSC2CCCCC2)c2ccccc2F)cc1`, the Potency is 4.65 µM (active).
`Cc1cc(Cl)c2oc(C(=O)N3CCC(O)(c4ccccc4)CC3)c(C)c2c1`: the “activity change, negative = inhibition” value was -1.89%.
The same measure, in the same setting: next, `CC1(C)CC(=O)C=C(Nc2ccccc2)C1`: -13.2%.
Turning to `CC(C)c1ccc(NC(=O)[C@@H](NC(=O)N2CC(=O)Nc3ccccc32)C(C)C)cc1`, the “activity change, negative = inhibition” value is -25.1%.
On the same count and under the same terms, next, `COc1ccc(C2=NS(=O)(=O)N(C)C(C(=O)N(C)Cc3ccccc3)=C2)cc1`: 3.56%; `O=C(COC(=O)CNS(=O)(=O)c1ccc(F)c(F)c1F)NC1CCCC1`: 28.8%.
For `CCc1ccc(NC(=O)C(=O)NNC(=O)c2cccs2)cc1`, the “activity change, negative = inhibition” value is 74.2%.
As to `CCOC(=O)c1ccccc1NC(=O)COC(=O)C(Cc1c[nH]c2ccccc12)NC(C)=O` (stereo unspecified), the “activity change, negative = inhibition” value was 15.1%.
On the same count and under the same terms, next, `COc1ccccc1CNC(=O)C1CCN(S(C)(=O)=O)CC1`: 8.41%; `CCOc1ccc(-n2c(O)c(/C=N/c3ccnn3Cc3ccncc3)c3ccccc3c2=O)cc1`: -28.1%; `CN1CCN(S(=O)(=O)c2cccc(C(=O)N3CCc4ccccc43)c2)CC1`: 7.8%.
On the same count and under the same terms, next, `CCn1ccnc1CN(C)C(=O)c1cc(COc2ccc(-n3cncn3)cc2)on1`: -9.33%.
On to `CCOC(=O)N1CCC(c2cc(=O)n(-c3ccccc3)[nH]2)CC1`, for which the Potency was 9.28 µM (active).
As to `COCCNC(=O)CSc1nc2sccc2c(=O)n1-c1ccccc1`, the “activity change, negative = inhibition” value is -7.07%.

These data come from PubChem BioAssay AID504832 (National Center for Advancing Translational Sciences (NCATS), 2011).
